Records with an inconclusive call do not appear. Active and inactive are the calls of the source. Unless noted, the call rests on the fitted dose curve; in most records, active means well fitted curve in the direction sought with a large enough effect in the repeat runs; inconclusive means weak or mixed curves; inactive means flat fitted curve, though single readings scatter.
How the values were obtained:
[1] = qHTS assay to test for compound auto fluorescence at 535 nm (green) in HEK293 cells (AID 720680)
[2] = qHTS assay to test for compound auto fluorescence at 460 nm (blue) in HEK293 cell free culture (AID 720681)
In short: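 Compounds were added to cell-free DMEM with 10% FBS and fluorescence read directly. The blue channel used 405 nm excitation and 460 nm emission, with triamterene as the reference fluorophore.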

[3] = qHTS assay to test for compound auto fluorescence at 535 nm (green) in HEK293 cell free culture (AID 720682)
In short: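 Using fluorescein as calibrant, autofluorescence was quantified at 485/535 nm in cell-free DMEM containing 10% FBS after pintool addition of compound or vehicle.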

[4] = qHTS assay to test for compound auto fluorescence at 590 nm (red) in HEK293 cell free culture (AID 720683)
In short: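 Cell-free wells of DMEM with 10% FBS received compound, and intrinsic fluorescence was read at excitation/emission 540/590 nm. Values expressed as equivalence to Rose Bengal sodium.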

[5] = qHTS assay to test for compound auto fluorescence at 590 nm (red) in HepG2 cell free culture (AID 720684)
In short: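 Compound was pinned into wells holding MEM with 10% FBS and no cells, and red fluorescence was read at Ex/Em 540/590 nm. Signal is expressed as auto fluorescence equivalency relative to Rose Bengal sodium.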

[6] = qHTS assay to test for compound auto fluorescence at 460 nm (blue) in HepG2 cell free culture (AID 720685)
In short: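 Compound (23 nL) or DMSO pinned into cell-free MEM with 10% FBS; blue fluorescence read at 405/460 nm excitation/emission, expressed as auto-fluorescence equivalency to triamterene.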

[7] = qHTS assay to test for compound auto fluorescence at 535 nm (green) in HepG2 cell free culture (AID 720686)
[8] = qHTS assay to test for compound auto fluorescence at 460 nm (blue) in HepG2 cells (AID 720687)
In short: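 HepG2 cells in MEM with 10% FBS, attached overnight at 37 C, were exposed to compound or DMSO for 1 hr at 37 C, 5% CO2. Blue fluorescence was read at 405/460 nm, with triamterene as reference fluorophore.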

[9] = target: Glucocorticoid receptor (Homo sapiens) (UniProt P04150); test: qHTS assay to identify small molecule agonists of the glucocorticoid receptor (GR) signaling pathway (AID 720691; active means well fitted activation curve with a large enough effect in the signal ratio in the repeat runs, not every such curve was filed as active; the % refers to the signal ratio)
Sequence of Glucocorticoid receptor (Homo sapiens) (P04150 whole entry, looked up): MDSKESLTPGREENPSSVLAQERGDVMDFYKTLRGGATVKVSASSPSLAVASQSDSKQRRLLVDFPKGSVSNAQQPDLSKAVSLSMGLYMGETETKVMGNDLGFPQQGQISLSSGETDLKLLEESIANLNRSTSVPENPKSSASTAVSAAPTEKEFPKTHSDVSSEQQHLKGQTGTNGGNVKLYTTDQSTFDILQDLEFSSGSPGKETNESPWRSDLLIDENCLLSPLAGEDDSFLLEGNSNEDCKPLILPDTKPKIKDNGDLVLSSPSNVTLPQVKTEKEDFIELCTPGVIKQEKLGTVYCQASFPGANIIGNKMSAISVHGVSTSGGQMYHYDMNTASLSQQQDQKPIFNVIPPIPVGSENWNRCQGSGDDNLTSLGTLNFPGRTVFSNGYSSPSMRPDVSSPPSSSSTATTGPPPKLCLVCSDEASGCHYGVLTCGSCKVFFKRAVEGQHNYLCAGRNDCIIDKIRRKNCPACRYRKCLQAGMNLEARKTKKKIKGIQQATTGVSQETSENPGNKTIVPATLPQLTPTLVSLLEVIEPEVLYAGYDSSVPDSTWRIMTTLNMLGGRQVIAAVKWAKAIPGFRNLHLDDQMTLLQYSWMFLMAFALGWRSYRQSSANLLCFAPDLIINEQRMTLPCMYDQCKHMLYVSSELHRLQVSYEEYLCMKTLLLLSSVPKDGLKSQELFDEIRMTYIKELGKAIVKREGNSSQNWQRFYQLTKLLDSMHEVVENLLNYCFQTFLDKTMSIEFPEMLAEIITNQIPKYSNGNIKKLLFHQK
In short: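 Beta-lactamase reporter activity, read as fluorescence intensity, was measured in GR-bla HeLa cells exposed to compounds for 18 h at 37 C and then loaded with LiveBLAzer B/G FRET substrate for 2 h at room temperature.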
On the % scale 0 is the no-effect control and ±100 the full control effect.

Cc1cc(O)ccc1N
inactive: outcome [1] | Potency [2] | outcome [3] | outcome [4] | outcome [5] | Potency [6] | outcome [7] | Potency [8] | Potency [9]

CCN(CC)CCOc1ccc2c(c1)C(=O)c1cc(OCCN(CC)CC)ccc1-2
inactive: outcome [1] | Potency [2] | outcome [3] | outcome [4] | outcome [5] | Potency [6] | outcome [7] | Potency [8] | Potency [9]

CCCCC(CC)(CO)CO
inactive: outcome [1] | Potency [2] | outcome [3] | outcome [4] | outcome [5] | Potency [6] | outcome [7] | Potency [8]

CC(=O)c1ccc2c(c1)[C@H](NC(=O)c1ccc(F)cc1)[C@@H](O)C(C)(C)O2
inactive: outcome [1] | Potency [2] | outcome [3] | outcome [4] | outcome [5] | Potency [6] | outcome [7] | Potency [8] | Potency [9]

CCCCOc1cc(C(=O)OCCN(CC)CC)ccc1N
inactive: fluorescence, % of fluorescein [1] 0.0482% [at 18.6 µM] | fluorescence, % of fluorescent control [2] -0.116% [at 18.6 µM] | activity change [3] -0.0782% [at 18.6 µM] | fluorescence, % of fluorescent control [4] -0.0563% [at 18.6 µM] | fluorescence, % of Rose Bengal [5] 0.59% [at 18.6 µM] | fluorescence, % of fluorescent control [6] 0.0523% [at 18.6 µM] | fluorescence, % of fluorescein control [7] 0.0068% [at 18.6 µM] | fluorescence, % of fluorescent control [8] -0.135% [at 18.6 µM] | Potency [9]

CCCCOc1ccc(CC(=O)NO)cc1
inactive: fluorescence, % of fluorescein [1] 0.0125% [at 18.6 µM] | fluorescence, % of fluorescent control [2] -0.0158% [at 18.6 µM] | activity change [3] 0.0033% [at 18.6 µM] | fluorescence, % of fluorescent control [4] -0.0389% [at 18.6 µM] | fluorescence, % of Rose Bengal [5] -0.259% [at 18.6 µM] | fluorescence, % of fluorescent control [6] 0.0098% [at 18.6 µM] | fluorescence, % of fluorescein control [7] -0.0407% [at 18.6 µM] | fluorescence, % of fluorescent control [8] -0.124% [at 18.6 µM] | Potency [9]

CC(C)(C)c1cc(CO)cc(C(C)(C)C)c1O
inactive: outcome [1] | Potency [2] | outcome [3] | outcome [4] | outcome [5] | Potency [6] | outcome [7] | Potency [8] | Potency [9]

NCCCN(CCO)CCO
inactive: outcome [1] | Potency [2] | outcome [3] | outcome [4] | outcome [5] | Potency [6] | outcome [7] | Potency [8]

CC1=CCC(C(C)C)C=C1 (configuration not stated)
inactive: outcome [1] | Potency [2] | outcome [3] | outcome [4] | outcome [5] | Potency [6] | outcome [7] | Potency [8]

Nc1cnn([C@@H]2O[C@H](CO)[C@@H](O)[C@H]2O)c(=O)n1
inactive: outcome [1] | Potency [2] | outcome [3] | outcome [4] | outcome [5] | Potency [6] | outcome [7] | Potency [8]

CC(=O)/C=C/C1C(C)=CCCC1(C)C (configuration not stated)
inactive: outcome [1] | Potency [2] | outcome [3] | outcome [4] | outcome [5] | Potency [6] | outcome [7] | Potency [8]

CCCCCC(CO)CCC (configuration not stated)
inactive: outcome [1] | Potency [2] | outcome [3] | outcome [4] | outcome [5] | Potency [6] | outcome [7] | Potency [8]

CC(C(=O)O)c1ccc(-c2ccccc2)c(F)c1 (configuration not stated)
inactive: outcome [1] | Potency [2] | outcome [3] | outcome [4] | outcome [5] | Potency [6] | outcome [7] | Potency [8] | Potency [9]

Nc1ccc(C(=O)Nc2ccccc2N)cc1
inactive: outcome [1] | Potency [2] | outcome [3] | outcome [4] | outcome [5] | Potency [6] | outcome [7] | Potency [8]

COC(Cc1ccccc1)OC
inactive: outcome [1] | Potency [2] | outcome [3] | outcome [4] | outcome [5] | Potency [6] | outcome [7] | Potency [8] | Potency [9]

C=CC(=O)OCC(C)OCC(C)OCC(C)OC(=O)C=C (configuration not stated)
inactive: outcome [1] | Potency [2] | outcome [3] | outcome [4] | outcome [5] | Potency [6] | outcome [7] | Potency [8] | Potency [9]

Oc1ccc(Cc2ccccc2)cc1
inactive: outcome [1] | Potency [2] | outcome [3] | outcome [4] | outcome [5] | Potency [6] | outcome [7] | Potency [8] | Potency [9]

O=C(O)Cc1sc(-c2ccccc2)nc1-c1ccc(Cl)cc1
inactive: outcome [1] | Potency [2] | outcome [3] | outcome [4] | outcome [5] | Potency [6] | outcome [7] | Potency [8] | Potency [9]

O=[N+]([O-])c1cccc(Cl)c1Cl
inactive: outcome [1] | Potency [2] | outcome [3] | outcome [4] | outcome [5] | Potency [6] | outcome [7] | Potency [8] | Potency [9]

CCN(CC)CCNC(C(=O)OCCC(C)C)c1ccccc1 (configuration not stated)
inactive: outcome [1] | Potency [2] | outcome [3] | outcome [4] | outcome [5] | Potency [6] | outcome [7] | Potency [8] | Potency [9]

CC(C)(C)C1CCCCC1O (configuration not stated)
inactive: outcome [1] | Potency [2] | outcome [3] | outcome [4] | outcome [5] | Potency [6] | outcome [7] | Potency [8] | Potency [9]

CCN1CCC[C@H]1CNC(=O)c1c(OC)ccc(Br)c1OC
inactive: outcome [1] | Potency [2] | outcome [3] | outcome [4] | outcome [5] | Potency [6] | outcome [7] | Potency [8]

C[C@@H](C1=C(CCN(C)C)Cc2ccccc21)c1ccccn1
inactive: outcome [1] | Potency [2] | outcome [3] | outcome [4] | outcome [5] | Potency [6] | outcome [7] | Potency [8]

CCCCCCCCCO
inactive: outcome [1] | Potency [2] | outcome [3] | outcome [4] | outcome [5] | Potency [6] | outcome [7] | Potency [8] | Potency [9]
